Source: PubChem BioAssay
CYP2C9 inh: human CYP2C9 inhibition; P11712; CYP2C9 Supersomes, luciferin-H conversion, luminescence; inhibition, % at 5 µM; hit rate 20% among 96,000;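 active = blocking of liver enzyme CYP2C9 beyond about 50% at 5 µM, limit read from the data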
CYP2C19 inhib: blocks human cytochrome P450 2C19 | CYP2C19 Supersomes, luciferin-H EGE luminescence, 30 min | hit rate 21% among 96,000 | AID 778 | inhibition, % at 5 µM;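 active = CYP2C19 inhibition above a set limit at 5 µM in the primary screen, cut at about 50% in these data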;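 also: plate controls were negative control wells for no effect and 2.5 mM tranylcypromine positive control for full effect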
hDAT+cocaine: modulates human dopamine transporter uptake under cocaine; Q01959; B-score at 10 µM; hit rate 1.3% among 110,000; LLC-PK1 hDAT cells, [14C]-dopamine uptake with cocaine IC80; actives deviate in either direction;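 active = Z score or B-score, a plate-position-corrected score, falls beyond the plate's 99.7% confidence bounds, in either direction; inactive = both scores lie inside the 99.7% bounds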;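 also: scored against the spread of the other compound wells on the same plate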
D1 allo mod: allosteric modulators of human D1 dopamine receptor; AID 641; HEK293 D1, CRE-luciferase, dopamine EC30 potentiation; actives deviate in either direction; P21728; hit rate 5.9% among 58,000; B-score at 10 µM;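 active = luminescence count or its row- and column-corrected plate score outside the 99.7% band of the plate's sample wells, on either side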
Target sequence (P21728 whole entry, looked up): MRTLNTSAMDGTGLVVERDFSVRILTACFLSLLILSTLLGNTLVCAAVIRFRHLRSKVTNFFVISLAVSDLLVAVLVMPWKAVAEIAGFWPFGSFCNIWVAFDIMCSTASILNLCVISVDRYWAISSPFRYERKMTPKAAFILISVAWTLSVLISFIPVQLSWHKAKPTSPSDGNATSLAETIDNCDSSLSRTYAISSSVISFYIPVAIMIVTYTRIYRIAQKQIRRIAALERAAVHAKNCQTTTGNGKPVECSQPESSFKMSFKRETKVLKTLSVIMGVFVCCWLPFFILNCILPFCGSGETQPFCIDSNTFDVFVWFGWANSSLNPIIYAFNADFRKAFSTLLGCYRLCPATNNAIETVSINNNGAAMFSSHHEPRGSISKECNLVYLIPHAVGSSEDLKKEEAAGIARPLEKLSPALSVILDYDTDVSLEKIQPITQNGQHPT
CYP2C19 activ: cytochrome P450 2C19 (human) activation; P33261; 96,000 tested, under 10 active; AID 1025; activation factor at 5 µM; recombinant CYP2C19, luciferin-H EGE luminescence; active compounds read high; 0 = fully inhibited enzyme, 1 = untreated enzyme;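 active = activation factor of at least 2 at 5 µM in the primary screen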;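 also: 0 = wells with 2.5 mM tranylcypromine and 1 = vehicle-only wells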
CYP2C9 activ: CYP2C9 (human) activation. P11712. hit rate 1.4% among 96,000. AID 1024. activation factor at 5 µM. recombinant CYP2C9, luciferin-H conversion, luminescence; active compounds read high; factor 1 = untreated enzyme, 0 = blocked;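 active = activation factor of 2 or more for CYP2C9 at a 5 µM dose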;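 also: 0 = sulfaphenazole-blocked wells and 1 = vehicle-only wells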
An asterisk follows results filed as active; . = no result shown. This is a sample that favours compounds with a hit; in the whole collection about 28% have one here.

SMILES	CYP2C9 inh	CYP2C19 inhib	hDAT+cocaine	D1 allo mod	CYP2C19 activ	CYP2C9 activ
CCOC(=O)c1ccc(NC2c3ncccc3C(=O)N2Cc2ccc(F)cc2)cc1 (stereo not given)	70*	41	1.1	0.92	0.6	0.3
Clc1ccc(-n2nnnc2Sc2ncnc3sccc23)cc1	.	.	-1.1	-2.9*	.	.
O=C(CSc1ccc(Cl)cc1Cl)N1CCC(c2nc3ccccc3s2)CC1	58*	55*	1.9	.	0.5	0.4
Cc1nnc(SC(C)C(=O)Nc2ccc3c(c2)OCCO3)s1 (stereo not given)	20	8	-0.94	-0.72	0.9	0.8
CC(=O)N(C)c1ccc(NC(=O)c2ccccc2C(=O)O)cc1	-10	14	-1.1	-1.3	0.9	1.1
COc1ccc(CCNC(=S)NC(=O)c2ccccc2)cc1OC	28	61*	1.3	.	0.4	0.7
O=C(CSc1nc2ccccc2[nH]1)Nc1ccc2c(c1)OCCO2	72*	38	0.82	.	0.6	0.3
Cc1ccc(C(=O)NCC(=O)OCC(=O)c2c(N)n(C)c(=O)n(C)c2=O)s1	58*	7	.	1.2	0.9	0.4
Cc1cc(Nc2nc3ccccc3nc2Cl)n(-c2ccccc2)n1	28	44	-0.31	.	0.6	0.7
Brc1ccc2c(c1)c1nc3ccccc3nc1n2CCN1CCOCC1	.	.	.	4.3*	.	.
CC(C)(C)CC(=O)Nc1cccc2c1CCCC2	8	46	-0.69	.	0.5	0.9
O=C1CC(NCc2ccccc2F)C(=O)N1c1ccccc1 (stereo not given)	20	72*	-0.58	0.074	0.3	0.8
Cc1ccc2nc(N3CCN(Cc4nnnn4Cc4ccccc4)CC3)c(C#N)cc2c1	89*	78*	0.15	0.69	0.2	0.1
CC(C)(C)C1(C)OC(C(=O)NC2CCCCC2)C(C(=O)NC2CCCCC2)O1 (stereo not given)	12	18	-0.46	.	0.8	0.9
CC(=O)Oc1cc2oc(=O)c3c(c2cc1Cl)CCC3	-5	-12	5.6*	-0.61	1.1	1.1
CCOC(=O)CN1C(=O)N[C@@H](c2ccco2)C(C(C)=O)=C1C	.	.	-0.99	.	.	.
COc1cccc(N=Cc2c(O)n(-c3cccc(C)n3)c(=O)c3ccccc23)c1	53*	66*	2.6	.	0.3	0.5
O=C(NCC(=O)N(c1ccc2c(c1)OCCO2)C(C(=O)NC1CCCC1)c1ccco1)c1ccco1 (stereo not given)	.	.	-0.8	0.016	.	.
CCCC(=O)c1cc2c(cc1NC(=O)c1cccs1)OCCO2	7	3	0.74	.	1	0.9
Cc1ccc(C)c(CSc2nnc(-c3cccs3)n2Cc2ccco2)c1	49	52*	0.85	.	0.5	0.5
Cc1csc(NC(=O)c2c(O)c3c(n(CC(C)C)c2=O)CCCC3)n1	51*	14	0.52	0.51	0.9	0.5
O=C(NCC(F)(F)F)N1CCOCC1	-19	-19	-0.27	0.98	1.2	1.2
CCOc1ccccc1NC(=O)COn1nnc2ccccc21	-121	92*	-0.14	.	0.1	2.2*
COc1ccc(CCNC(=O)CSc2nncn2N)cc1OC	8	10	0.033	0.14	0.9	0.9
CC1(C)CC(=O)CC(C)(C)N1OC(=O)c1ccncc1	52*	67*	-0.85	-0.18	0.3	0.5
SMILES	CYP2C9 inh	CYP2C19 inhib	hDAT+cocaine	D1 allo mod	CYP2C19 activ	CYP2C9 activ
COc1ccc(/C=C/c2ccccc2)cc1[C@H]1[C@H]2C=CC[C@@H](C)[C@@H]2C(=O)N1Cc1ccccc1	.	.	-0.012	.	.	.
COc1ccc(C2Nc3ccccc3C(=O)N2c2ccc(C)cc2)cc1Cn1cc([N+](=O)[O-])cn1 (stereo not given)	90*	46	0.67	.	0.5	0.1
COc1ccccc1NC(=O)COc1ccc(Br)cc1CO	31	55*	-0.88	.	0.4	0.7
COc1ccc(C(c2nnnn2CCc2ccccc2)N2CCN(C3CCCC3)CC2)cc1OC (stereo not given)	12	-8	0.037	0.36	1.1	0.9
O=C(CCNS(=O)(=O)c1cccc2nonc12)NCc1cccs1	-101	16	0.09	0.24	0.8	2*
Cn1nc(C(=O)NCc2ccccc2)c2ccccc2c1=O	24	58*	1.1	0.8	0.4	0.8
